PAX8 reporter = inhibitors of PAX8 transcriptional activity in RMG-I cells. RMG-I TPO-luciferase reporter, SteadyGlo, 24 h. inhibition, % at 12.6 µM. actives 1.2% (n = 360,000);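 active = mean replicate inhibition at least 60% with every replicate also reaching 60%; inconclusive = only one of the two criteria is met; inactive = mean below 60% and not all replicates reaching 60%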;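 also: luciferase light reporting Pax8 driven TPO promoter activity; plate controls were median of neutral control wells for no effect and mitoxantrone controls for full effect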
EWS-Fli block = EWS/Fli transcriptional activity inhibition; A673 NR0B1-luciferase reporter, viability-normalised; inhibition, % at 12.6 µM; actives 0.67% (n = 350,000);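 active = mean inhibition of at least 50% after viability correction, with every replicate also passing that limit; inconclusive = mean reaches 50% but only one of two replicates passes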;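 also: firefly luciferase signal divided by Alamar Blue viability fluorescence both relative to DMSO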
F508del corr = correctors of CFTR F508del function in bronchial epithelial cells | CFBE cells, YFP halide quenching; stimulated with forskolin plus potentiator P3; % fluorescence drop versus neutral controls | activity (quench increase), % at 7.58 µM | actives 0.36% (n = 350,000);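 active = mean added fluorescence quench of at least 8% versus neutral control, with both replicates also reaching 8%; inconclusive = only one of the mean or replicate conditions met; inactive = mean below 8% and not both replicates reaching 8%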;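 also: cells transiently co-express mutant CFTR-F508del with the halide-sensitive YFP; corrector assay measuring rescue of mutant channel to the surface after 24 h compound exposure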
LGR2 inh = inhibitors of bursicon-induced Drosophila LGR2 receptor cAMP signaling; actives 0.35% (n = 380,000); AID 720647; inhibition, % at 9.99 µM; HEK293 LGR2, CRE-luciferase, bursicon-stimulated, 4 h;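 active = drop in luminescence signal, shown as inhibition above about 50% in the replicate tests, limit read from the data, passing the limit was not always enough; inconclusive = probably only some replicates passing the limit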;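 also: agonist challenge used bursicon conditioned medium at about half maximal strength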
Starred values were filed as active, the others as inactive; ? = inconclusive; · = no result shown; ! = not active in a repeat. Hits are enriched below; roughly 1.8% of the tested compounds scored in any of these assays.

SMILES | PAX8 reporter | EWS-Fli block | F508del corr | LGR2 inh
OCC1OC(n2ccc3c(NO)ncnc32)C(O)C1O (configuration not stated) | · | 49 | -3 | 92*
CN(C)c1ccc(/C=C/c2cccc[n+]2[O-])cc1 | -84 | -64 | -1 | ·
CCC(C)c1ccc(C(C)NC(=S)NC2CCCCC2)cc1 (configuration not stated) | · | 16 | -7 | 8
C[C@H](CO)N1C[C@H](C)[C@@H](CN(C)C(=O)Nc2ccc(C(F)(F)F)cc2)Oc2ccc(NC(=O)Cc3ccccc3)cc2C1=O | 16 | -2 | -5 | 13
Cc1ccc(CNc2nc3cc(-c4ccccc4C)sc3c(=O)n2C)c(C)c1 | 27 | 10 | 4 | 2
C[n+]1c(-c2ccccc2)cc2c(=Cc3ccccc3)c3ccccc3n21 | 115* | 53* | 4 | ?
COc1ccc(S(=O)(=O)Nc2ccc3c(c2)C(=O)N([C@H](C)CO)C[C@H](C)[C@H](CN(C)CC2CCCCC2)OCCCC[C@@H](C)O3)cc1 | 4 | -9 | -1 | -4
CC(=O)Nc1ccccc1C(=O)C(=O)Nc1ccc(C)c(C)c1 | -192 | -105 | -1 | 2
COc1ccc(S(=O)(=O)N(C)C[C@H]2Oc3ccc(NC(=O)NC(C)C)cc3C(=O)N([C@H](C)CO)C[C@H]2C)cc1 | · | 3 | 2 | -10
COc1ccc(N(C(=O)CCl)C(C(=O)NC2CCCCC2)c2cccnc2)cc1 (configuration not stated) | 113* | · | · | 5
O=C(C[C@@H]1C=C[C@@H](NC(=O)Cc2cccnc2)[C@@H](CO)O1)Nc1ccccc1 | 8 | -6 | 1 | 9
COc1ccccc1S(=O)(=O)N(C)C[C@H]1Oc2cc(C#CCC3CCCC3)ccc2S(=O)(=O)N([C@H](C)CO)C[C@H]1C | 84*! | 8 | -2 | 1
O=[N+]([O-])c1ccc(N=Nc2c(O)[nH]c3ccc(F)cc23)cc1 | -102 | -92 | 3 | -77
O=C(O)c1ccc(Cn2cc(/C=C\[N+](=O)[O-])c3ccccc32)o1 | 22 | 21 | -1 | 9
COc1ccc(/C=C/c2nc3ccccc3n2C)cc1 | 88* | 81* | -1 | 96*
COc1cc(C(=O)N2CCC(C(N)=O)CC2)ccc1OCc1c(C)noc1C | · | 0 | 9.4* | -5
Cc1ccc(CNC(=O)C2CCN(S(=O)(=O)c3c(C)noc3/C=C/c3ccco3)CC2)cc1 | 83* | 27 | 1 | 12
COc1ccc([Si](C)(C)[C@H]2[C@H](CCO)O[C@@]3(C(=O)N(Cc4ccc(N5CCOC5=O)cc4)c4ccccc43)[C@@H]2C)cc1 | 107* | 24 | -1 | ·
O=C(O)CCCN1C(=O)/C(=C\C(Cl)=C\c2ccccc2)SC1=S | 115* | ? | -16 | -5
Cc1ccc(-c2nn(-c3ccccc3)cc2C(=O)NCC(c2cccs2)N2CCOCC2)cc1 (configuration not stated) | -2 | -6 | 6 | 4
N#CC(C#N)=C1C=C2C=C(N3CCOCC3)CCC2CC1 (configuration not stated) | 5 | 38 | 70* | ·
CCCC(=O)NC(c1cccc([N+](=O)[O-])c1)c1ccc2cccnc2c1O (configuration not stated) | 78* | 11 | -2 | 41
COc1cc(-c2noc(C)c2C(=O)NCCO)cc(OC)c1OC | -9 | -3 | 0 | -10
CCOC(=O)c1c(C)[nH]c(C(=O)N/N=C/c2ccc(OC)c(OC)c2)c1C | 16 | 48 | 9.8* | -8
C[C@H](CO)N1C[C@H](C)[C@@H](CN(C)Cc2ccc(Cl)c(Cl)c2)OCCCC[C@H](C)Oc2ccc(NC(=O)Nc3ccccc3)cc2C1=O | 87* | 9 | -3 | -19
SMILES | PAX8 reporter | EWS-Fli block | F508del corr | LGR2 inh
C#CCN(C[C@@H]1[C@@H](OC(=O)NCC2CCCCC2)[C@@H](OC(=O)NCC2CCCCC2)CN(C(=O)OC(C)C)N1C(=O)OC(C)C)S(=O)(=O)c1ccc(C)cc1 | 72* | 11 | 1 | -1
O=C(c1ccc(CNS(=O)(=O)c2cccc(Cl)c2)cc1)N1CCCC1 | 1 | 2 | -2 | 6
C[C@@H]1CCCCO[C@H](CN(C)Cc2ccccc2)[C@@H](C)CN([C@@H](C)CO)C(=O)c2cc(NS(=O)(=O)c3ccc(Cl)cc3)ccc2O1 | 75* | 7 | -1 | 24
CCC(=O)N(C1=C(NC)C(=O)c2ccccc2C1=O)C(C)C | 74* | -6 | -2 | -6
COc1ccc(NC(=O)c2ccc(-c3ccc(-c4noc(C)n4)cc3C)cc2)cc1N1CCN(C)CC1 | 32 | 9 | -5 | 104*
COc1ccc(-c2noc(CCC(=O)O)n2)cc1 | 1 | · | · | 15
CC(=O)N1N=C(c2ccc(C(C)(C)C)cc2)OC1(C)C | 70* | 16 | 2 | -15
CCOc1ccc(CCN2C(=S)N([C@@H](Cc3ccc(O)cc3)CN3CCC[C@@H]3CN3C(=S)NC[C@@H]3CC(C)C)C[C@@H]2Cc2ccc(O)cc2)cc1 | 98* | 34 | 4 | 2
CCn1c(SCC(=O)OCc2ccccc2)nnc1-c1ccco1 | · | 4 | 2 | -2
CC(NC(=O)CCc1nnc(-c2ccc(-c3ccccc3)cc2)o1)c1nc2ccccc2[nH]1 (configuration not stated) | -38 | 26 | -3 | -48
Cc1ccc(S(=O)(=O)N(C)C[C@@H]2OCCCC[C@H](C)Oc3ccc(NS(=O)(=O)c4ccccc4)cc3C(=O)N([C@H](C)CO)C[C@H]2C)cc1 | 72* | -9 | 2 | 9
Cc1noc(C)c1S(=O)(=O)Nc1ccc2c(c1)C(=O)N([C@@H](C)CO)C[C@@H](C)[C@H](CN(C)C(=O)Nc1ccc(F)cc1)OCCCC[C@H](C)O2 | -11 | -10 | 0 | -2
CCCC(=O)NC(=S)Nc1cccc(NC(=O)c2ccccc2Cl)c1 | -9 | · | · | -8
COc1ccc(CN(C)C[C@H]2Oc3ccc(NC(=O)Nc4ccc5c(c4)OCO5)cc3CC(=O)N([C@H](C)CO)C[C@H]2C)cc1 | 103* | -15 | 0 | -2
C[C@H]1CN([C@@H](C)CO)C(=O)c2cc(NC(=O)C3CCCCC3)ccc2O[C@@H]1CN(C)Cc1ccc(-c2ccccc2)cc1 | · | 6 | 3 | 8
COC(C(=O)Nc1ccc(Cl)cc1C)c1ccccc1 (configuration not stated) | -29 | -14 | · | -16
O=C(CN1C(=O)NC2NC(=O)NC21)NN=C1CCCC1 (configuration not stated) | 83* | -7 | -2 | 10
C[C@@H]1CN([C@H](C)CO)C(=O)c2cc(NC(=O)Nc3ccc(F)cc3)ccc2O[C@@H](C)CCCCO[C@H]1CN(C)C(=O)Nc1ccc(C(F)(F)F)cc1 | 87* | -1 | 6 | 12
C[C@H]1CN([C@@H](C)CO)C(=O)c2cccc(NS(=O)(=O)c3ccc(F)cc3)c2O[C@H]1CN(C)Cc1ccc2c(c1)OCO2 | -5 | -15 | 2 | 19
COC(=O)N(C)C[C@@H]1OCc2cn(nn2)CCCC(=O)N([C@H](C)CO)C[C@H]1C | -8 | 12 | 1 | 16
CN(C)c1cccc(F)c1C(=O)NC(=O)Nc1ccc(Cl)cc1 | · | 53* | 7 | 1
CCCCCCCCn1ccc(=N)cc1 | 7 | 15 | -1 | 12
O=C(NCc1ccccc1F)C1CCCN(c2cnccn2)C1 (configuration not stated) | -6 | 0 | 0 | 5
